According to the supplement of paper PMC6805474:

Columns and labels:
[1] = tested on: Schistosoma mansoni schistosomula (LE); test: XTT viability relative to DMSO control; higher = more viable (less active); conditions: 72 h; 10 µM
Protocol: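 XTT/PMS was then added for a further 24 h (72 h total) and A450 was read. % viability = (sample - heat-killed control)/(DMSO control - heat-killed control) x 100, from duplicate wells in two independent experiments.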

[2] = tested on: Schistosoma mansoni schistosomula (NMRI); test: phenotypic severity score (0-4); higher = more antischistosomal effect, active = 2 or more; conditions: 10 µM
[3] = tested on: Schistosoma mansoni schistosomula (Liberian); test: drug effect (1 - score/DMSO control score) (fraction); higher = more antischistosomal effect, active = 0.5 or more; extreme values may be limits of the assay; conditions: 10 µM
Outline: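 Drug effect was calculated by comparing the mean score of the test wells with the mean score of the DMSO wells, and any negative value was set to zero. Duplicate wells of 50 Liberian-strain S. mansoni schistosomula, mechanically transformed from cercariae and pre-incubated at least 12 h, received 10 µM compound in Medium 199 with 5% FCS at 37 °C, 5% CO2, with 0.1% DMSO in the comparison wells. Visual scoring at 10× took place at 24, 48 and 72 h on a quarter-point scale from 3 (normal) to 0 (dead), and a plate counted only if its DMSO wells averaged at least 2.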
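For phenotypic severity score (0-4) in this document: visual microscopic scoring of shape, motility and density changes versus 0.5% DMSO solvent controls, one point per descriptor, degeneracy or death scored 4, mean of duplicate wells.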

Compound	XTT viability [1] [%]	phenotypic severity score ([2]; 24 h)	phenotypic severity score ([2]; 48 h)	phenotypic severity score ([2]; 72 h)	drug effect ([3]; 24 h)	drug effect ([3]; 48 h)	drug effect ([3]; 72 h)
O=C(Nc1nc(-c2ccccn2)cs1)C1CC1c1ccccc1F (stereo not drawn)	71.7	0 (inactive)	0 (inactive)	0 (inactive)	0.182 (inactive)	0.3 (inactive)	0.127 (inactive)
O=C(Nc1ccnc(-c2cccnc2)n1)c1cc(C(F)(F)F)cc(C(F)(F)F)c1	91	0 (inactive)	0 (inactive)	0 (inactive)	0.1 (inactive)	0.0811 (inactive)	0.111 (inactive)
Clc1ccc(Cl)c(CO[C@H]2CCCC[C@@H]2n2ccnc2)c1	109	0 (inactive)	0 (inactive)	0 (inactive)	0.2 (inactive)	0.167 (inactive)	0.25 (inactive)
CO[C@H]1/C=C/O[C@@]2(C)Oc3c(C)c(O)c4c(O)c(/c(=C/NN5CCN(C)CC5)c(O)c4c3C2=O)=N\C(=O)/C(C)=C\C=C/[C@H](C)[C@H](O)[C@@H](C)[C@@H](O)[C@@H](C)[C@H](OC(C)=O)[C@@H]1C	116	0 (inactive)	0 (inactive)	0 (inactive)	0.0455 (inactive)	0.05 (inactive)	0.105 (inactive)
CC(C)(C(=O)Nc1ccc(F)cc1)n1cc(-c2ccccc2F)cn1	128	0 (inactive)	0 (inactive)	0 (inactive)	0.135 (inactive)	0.111 (inactive)	< 0 (inactive)
Cc1ccc(C(=O)Nc2ccc(S(=O)(=O)O)c3cc(S(=O)(=O)O)cc(S(=O)(=O)O)c23)cc1NC(=O)c1cccc(NC(=O)Nc2cccc(C(=O)Nc3cc(C(=O)Nc4ccc(S(=O)(=O)O)c5cc(S(=O)(=O)O)cc(S(=O)(=O)O)c45)ccc3C)c2)c1	94.8	0 (inactive)	0 (inactive)	0 (inactive)	0.15 (inactive)	0.297 (inactive)	0.389 (inactive)
Cc1cnc(N2CCN[C@@H](Cc3ccccc3)C2)nc1Oc1ccc(-n2ccnc2)cc1	17.8	4 (active)	4 (active)	4 (active)	0.3 (inactive)	0.556 (active)	1 (active)
CC[P](CC)(CC)=[Au][S][C@H]1O[C@@H](COC(C)=O)[C@H](OC(C)=O)[C@@H](OC(C)=O)[C@@H]1OC(C)=O	203	4 (active)	4 (active)	4 (active)	1 (active)	1 (active)	1 (active)
CC(C)(C)C1CCC(CC2=C(O)C(=O)c3ccccc3C2=O)CC1 (stereo not drawn)	71.7	3 (active)	2 (active)	2 (active)	0.2 (inactive)	0.189 (inactive)	0.278 (inactive)
COc1cccc2c(C)nc(N=C(N)N)nc12	93.3	0 (inactive)	0 (inactive)	0 (inactive)	0.182 (inactive)	0.2 (inactive)	0.127 (inactive)
Cc1nc2ccccn2c1C(=O)NCc1ccc(Cl)cc1	81	0 (inactive)	0 (inactive)	0 (inactive)	0.1 (inactive)	0.189 (inactive)	0.333 (inactive)
NCC(c1cccs1)S(=O)(=O)c1ccccc1 (stereo not drawn)	45.2	1 (inactive)	1 (inactive)	2 (active)	0.15 (inactive)	0.05 (inactive)	0.0556 (inactive)
c1ccc(-c2nc(NC3CCCCC3)cc(C3CC3)n2)nc1	16.4	0 (inactive)	0 (inactive)	0 (inactive)	< 0 (inactive)	0.0811 (inactive)	0.152 (inactive)
Cn1ccnc1CNCCS(=O)(=O)c1cccc(Nc2ccc(-c3cccc(F)c3)cn2)c1	114	0 (inactive)	0 (inactive)	0 (inactive)	0.1 (inactive)	0.0556 (inactive)	0.125 (inactive)
COc1ccccc1CNC(=O)c1cc(C2CC2)nc2c1cnn2C(C)C	38.4	0 (inactive)	0 (inactive)	0 (inactive)	0.2 (inactive)	0.459 (inactive)	0.667 (active)
CN1CCC(NCc2cccc(-c3ccc(S(=O)(=O)NCc4ccccc4)cc3)c2)CC1	19.2	0 (inactive)	2 (active)	4 (active)	0.6 (active)	0.784 (active)	0.939 (active)
N#Cc1nc(-c2ccccc2F)oc1NCCc1ccccc1	94	0 (inactive)	0 (inactive)	0 (inactive)	0.2 (inactive)	0.111 (inactive)	0.125 (inactive)
c1ccc(-c2[nH]c3ccccc3c2C(c2ccccn2)N2CCCC2)cc1 (stereo not drawn)	-3.4	4 (active)	4 (active)	4 (active)	1 (active)	1 (active)	1 (active)
Cn1ncc2c(N3CCOCC3)nc(NCCc3c[nH]c4ccccc34)nc21	71.8	4 (active)	4 (active)	4 (active)	0.45 (inactive)	0.676 (active)	0.944 (active)
COc1ccc(-c2cncc3ccc(C(=O)NCCCn4ccnc4)nc23)cc1	121	1 (inactive)	0 (inactive)	0 (inactive)	< 0 (inactive)	0.027 (inactive)	0.0303 (inactive)
Cc1cc(NC(=O)c2ccc(S(=O)(=O)N(Cc3ccccc3)C(C)C)cc2)no1	106	1 (inactive)	0 (inactive)	0 (inactive)	0.135 (inactive)	0.444 (inactive)	0.25 (inactive)
c1cncc(NCc2ccc(-c3cc4ccncc4cc3OC3CCNCC3)s2)c1	14.8	3 (active)	3 (active)	4 (active)	0.136 (inactive)	0.45 (inactive)	0.556 (active)
Clc1ccc(-n2cc(COc3ccnc4ccccc34)nn2)cc1	103	0 (inactive)	0 (inactive)	0 (inactive)	0.105 (inactive)	0.389 (inactive)	0.312 (inactive)
CC1CS(=O)(=O)CCN1/N=C/c1ccc([N+](=O)[O-])o1 (stereo not drawn)	224	0 (inactive)	0 (inactive)	0 (inactive)	0.3 (inactive)	0.278 (inactive)	0.625 (active)
